Test results taken from PubChem BioAssay AID1159580 (chemical genetic matrix, 2015).
“And” between values parts separate entries of the source, which are not always exact repeats. Equal values may be shown once. In all, about 5,500 compounds went through this assay and about 2,000 (36%) were called active. Roughly 18% stayed inconclusive and do not appear here. Cut-off read from the data, not from the text of the source: active = normalized growth mostly below about 0.91 (no sharp cut-off); inconclusive = no clear call, values can overlap the other calls; inactive = mostly above about 0.92. The list shows a part of the results.

Test: chemical genetic growth profiling, strain panel (AID 1159580);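 note: tested at 20 µM; growth read once vehicle control cultures reached saturation at 30 °C; 1 = growth at the plate median or of vehicle wells; lower values mean less growth of the strain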
Settings: S. cerevisiae deletion strains, growth OD
[1] = locus YGR078C, strain PAC10, stronger effect = lower value
[2] = locus YMR307W, strain GAS1, stronger effect = lower value

Measured: normalized growth

OC[C@H]1O[C@@H](n2cnc3c(NC4CCCCC4)ncnc32)[C@H](O)[C@@H]1O
inactive: locus YAL040C, strain CLN3, stronger effect = lower value 1.04 | locus YCL061C, strain MRC1 (second series), stronger effect = lower value 1.01 | locus YDR363W, strain ESC2, stronger effect = lower value 0.994 | locus YER002W, strain NOP16, stronger effect = lower value 1.01 | [1] 1.05 | locus YMR263W, strain SAP30, stronger effect = lower value 1.01 | [2] 1.01 | locus YNL175C, strain NOP13, stronger effect = lower value 1.01 | locus YNL197C, strain WHI3, stronger effect = lower value 1.01 | locus YNL224C, strain SQS1, stronger effect = lower value 1 | locus YNL322C, strain KRE1, stronger effect = lower value 1.02 | locus YOR083W, strain WHI5 (second series), stronger effect = lower value 0.984 | locus YPL055C, strain LGE1, stronger effect = lower value 0.995

CC(C)c1cc2c(c(O)c1O)[C@@]1(C(=O)O)CCCC(C)(C)C1CC2 (some centres undefined)
0.962 (inactive) and 0.657 (active): locus YJL095W, strain BCK1, stronger effect = lower value
active: locus YAL026C, strain drs2, stronger effect = lower value 0.835 | locus YAL030W, strain snc1, stronger effect = lower value 0.917 | locus YBR009C, strain hhf1, stronger effect = lower value 0.775 | locus YCL011C, strain gbp2, stronger effect = lower value 0.908 | locus YCL016C, strain dcc1, stronger effect = lower value 0.886 | locus YDL192W, strain arf1, stronger effect = lower value 0.874 | locus YDR392W, strain spt3, stronger effect = lower value 0.24 | locus YER155C, strain BEM2 (second series), stronger effect = lower value 0.697 | locus YGL173C, strain kem1, stronger effect = lower value 0.885 | locus YGR229C, strain SMI1, stronger effect = lower value 0.207 | locus YHR013C, strain ard1, stronger effect = lower value 0.705 | locus YHR030C, strain SLT2, stronger effect = lower value 0.903 and 0.663 | locus YHR079C, strain IRE1, stronger effect = lower value 0.341 | locus YJL095W, strain BCK1 (second series), stronger effect = lower value 0.86 | locus YJL164C, strain tpk1, stronger effect = lower value 0.908 | locus YJL166W, strain qcr8, stronger effect = lower value 0.462 | locus YKL085W, strain MDH1 (second series), stronger effect = lower value 0.913 | locus YKL085W, strain MDH1, stronger effect = lower value 0.913 | locus YKR001C, strain vps1, stronger effect = lower value 0.866 | locus YLL041C, strain sdh2, stronger effect = lower value 0.664 | locus YLR027C, strain aat2, stronger effect = lower value 0.884 | locus YLR113W, strain HOG1, stronger effect = lower value 0.434 | locus YLR221C, strain rsa3, stronger effect = lower value 0.792 | locus YLR258W, strain gsy2, stronger effect = lower value 0.859 | locus YLR262C, strain YPT6 (second series), stronger effect = lower value 0.552 | locus YLR262C, strain YPT6, stronger effect = lower value 0.546 | locus YLR320W, strain mms22, stronger effect = lower value 0.809 | locus YLR418C, strain cdc73, stronger effect = lower value 0.642 | locus YMR058W, strain fet3, stronger effect = lower value 0.815 | locus YMR125W, strain sto1, stronger effect = lower value 0.827 | locus YMR205C, strain PFK2, stronger effect = lower value 0.873 | [2] 0.472 | locus YNL071W, strain lat1, stronger effect = lower value 0.207 | locus YNL271C, strain bni1, stronger effect = lower value 0.908 | locus YNL298W, strain CLA4, stronger effect = lower value 0.874 | locus YOR070C, strain gyp1, stronger effect = lower value 0.92 | locus YOR231W, strain MKK1, stronger effect = lower value 0.394 | locus YPL051W, strain arl3, stronger effect = lower value 0.897 | locus YPL240C, strain hsp82, stronger effect = lower value 0.614 | locus YPL241C, strain CIN2, stronger effect = lower value 0.914 | locus YPL256C, strain CLN2, stronger effect = lower value 0.421
inactive: locus YAL021C, strain ccr4, stronger effect = lower value 0.988 | locus YBL061C, strain skt5, stronger effect = lower value 0.953 | locus YBR021W, strain FUR4, stronger effect = lower value 1.01 | locus YBR023C, strain chs3, stronger effect = lower value 0.956 | locus YBR171W, strain sec66, stronger effect = lower value 0.975 | locus YBR229C, strain ROT2, stronger effect = lower value 1.01 | locus YBR231C, strain swc5, stronger effect = lower value 0.969 | locus YBR279W, strain paf1, stronger effect = lower value 0.948 | locus YCL029C, strain bik1, stronger effect = lower value 1.01 | locus YCL061C, strain MRC1, stronger effect = lower value 0.954 | locus YCL069W, strain vba3, stronger effect = lower value 0.998 | locus YCR088W, strain abp1, stronger effect = lower value 0.991 | locus YDL005C, strain med2, stronger effect = lower value 1 | locus YDL035C, strain GPR1, stronger effect = lower value 0.943 | locus YDL040C, strain nat1, stronger effect = lower value 0.99 | locus YDL074C, strain BRE1, stronger effect = lower value 0.946 | locus YDL101C, strain DUN1, stronger effect = lower value 1.01 | locus YDL134C, strain PPH21, stronger effect = lower value 0.993 | locus YDL185W, strain tfp1, stronger effect = lower value 0.998 | locus YDR001C, strain nth1, stronger effect = lower value 0.997 | locus YDR069C, strain doa4, stronger effect = lower value 0.923 | locus YDR101C, strain arx1, stronger effect = lower value 1.02 | locus YDR137W, strain rgp1, stronger effect = lower value 0.876 | locus YDR150W, strain NUM1, stronger effect = lower value 0.929 | locus YDR159W, strain sac3, stronger effect = lower value 0.902 | locus YDR162C, strain NBP2, stronger effect = lower value 0.851 | locus YDR195W, strain ref2 0.979 | locus YDR297W, strain sur2, stronger effect = lower value 0.982 | locus YDR318W, strain mcm21, stronger effect = lower value 0.959 | locus YDR334W, strain swr1, stronger effect = lower value 1 | locus YDR335W, strain msn5, stronger effect = lower value 0.988 | locus YDR388W, stronger effect = lower value 1 | locus YDR502C, strain sam2, stronger effect = lower value 0.972 | locus YEL003W, strain gim4, stronger effect = lower value 0.94 | locus YEL037C, strain rad23, stronger effect = lower value 0.992 | locus YEL061C, strain CIN8 (second series), stronger effect = lower value 0.993 | locus YEL061C, strain CIN8, stronger effect = lower value 0.968 | locus YER015W, strain faa2, stronger effect = lower value 0.987 | locus YER016W, strain bim1, stronger effect = lower value 0.971 | locus YER110C, stronger effect = lower value 1.03 | locus YER111C, strain swi4, stronger effect = lower value 0.975 | locus YER155C, strain BEM2, stronger effect = lower value 1.04 | locus YER167W, strain BCK2, stronger effect = lower value 0.981 | locus YFR010W, strain ubp6, stronger effect = lower value 0.944 | locus YGL078C, strain dbp3, stronger effect = lower value 0.957 | locus YGL086W, strain mad1, stronger effect = lower value 0.94 | locus YGL167C, strain pmr1, stronger effect = lower value 0.978 | locus YGL227W, strain vid30, stronger effect = lower value 1 | locus YGL240W, strain doc1, stronger effect = lower value 0.938 | locus YGL248W, strain PDE1, stronger effect = lower value 0.962 | locus YGL253W, strain hxk2, stronger effect = lower value 0.976 | [1] 0.873 | locus YGR135W, strain pre9, stronger effect = lower value 0.969 | locus YGR252W, strain gcn5, stronger effect = lower value 0.903 | locus YHR027C, strain rpn1, stronger effect = lower value 0.956 | locus YHR079C, strain IRE1 (second series), stronger effect = lower value 1 | locus YHR094C, strain hxt1, stronger effect = lower value 1.01 | locus YHR129C, strain ARP1, stronger effect = lower value 0.921 | locus YHR142W, strain chs7, stronger effect = lower value 0.969 | locus YHR200W, strain rpn10, stronger effect = lower value 0.984 | locus YIL066C, strain RNR3, stronger effect = lower value 0.937 | locus YIL073C, strain SPO22, stronger effect = lower value 0.936 | locus YIL125W, strain kgd1, stronger effect = lower value 0.958 | locus YIR030C, strain dcg1, stronger effect = lower value 1.01 | locus YJL092W, strain hpr5, stronger effect = lower value 0.98 | locus YJL115W, strain asf1, stronger effect = lower value 1.01 | locus YJL129C, strain trk1, stronger effect = lower value 1.04 | locus YJL134W, strain LCB3, stronger effect = lower value 1.02 | locus YJL154C, strain vps35, stronger effect = lower value 1 | locus YJL168C, strain set2, stronger effect = lower value 1.01 | locus YJL187C, strain SWE1 (second series), stronger effect = lower value 0.973 | locus YJL187C, strain SWE1, stronger effect = lower value 0.972 | locus YJR043C, strain POL32, stronger effect = lower value 0.982 | locus YJR066W, strain TOR1, stronger effect = lower value 0.84 | locus YJR075W, strain HOC1, stronger effect = lower value 0.947 | locus YKL009W, strain mrt4, stronger effect = lower value 0.95 | locus YKL068W, stronger effect = lower value 1.02 | locus YKL160W, strain elf1, stronger effect = lower value 0.957 | locus YKR026C, strain gcn3, stronger effect = lower value 0.994 | locus YKR091W, strain srl3, stronger effect = lower value 0.988 | locus YLL001W, strain dnm1, stronger effect = lower value 0.984 | locus YLL026W, stronger effect = lower value 0.932 | locus YLR039C, strain RIC1, stronger effect = lower value 0.831 | locus YLR058C, strain SHM2, stronger effect = lower value 1 | locus YLR102C, strain apc9, stronger effect = lower value 1.01 | locus YLR268W, strain sec22, stronger effect = lower value 0.901 | locus YLR330W, strain CHS5, stronger effect = lower value 0.944 | locus YLR342W, strain FKS1 (second series), stronger effect = lower value 0.84 | locus YLR342W, strain FKS1, stronger effect = lower value 0.968 | locus YLR357W, strain rsc2, stronger effect = lower value 0.949 | locus YLR370C, strain arc18, stronger effect = lower value 0.974 | locus YLR371W, strain rom2, stronger effect = lower value 0.976 | locus YLR384C, strain iki3, stronger effect = lower value 1 | locus YML016C, strain PPZ1, stronger effect = lower value 0.994 | locus YML032C, strain rad52, stronger effect = lower value 0.993 | locus YML120C, strain ndi1, stronger effect = lower value 0.984 | locus YML124C, strain tub3, stronger effect = lower value 1.01 | locus YMR078C, strain ctf18, stronger effect = lower value 1 | locus YMR129W, stronger effect = lower value 0.99 | locus YMR223W, strain ubp8, stronger effect = lower value 0.964 | locus YMR231W, strain pep5, stronger effect = lower value 0.97 | locus YNL067W, strain RPL9B, stronger effect = lower value 0.972 | locus YNL153C, strain GIM3, stronger effect = lower value 0.985 | locus YNL183C, strain NPR1, stronger effect = lower value 0.9 | locus YNL209W, strain ssb2, stronger effect = lower value 0.962 | locus YNL233W, strain BNI4, stronger effect = lower value 0.955 | locus YNL248C, strain rpa49, stronger effect = lower value 0.98 | locus YNL250W, strain rad50, stronger effect = lower value 1.01 | locus YNL307C, strain MCK1, stronger effect = lower value 0.956 | locus YNL322C, strain KRE1 (second series), stronger effect = lower value 1.03 | locus YNR049C, strain mso1, stronger effect = lower value 0.997 | locus YNR052C, strain pop2, stronger effect = lower value 0.973 | locus YOL012C, strain htz1 0.721 | locus YOL147C, strain pex11, stronger effect = lower value 1.04 | locus YOR001W, strain rrp6, stronger effect = lower value 0.992 | locus YOR061W, strain CKA2, stronger effect = lower value 1 | locus YOR069W, strain VPS5, stronger effect = lower value 0.998 | locus YOR080W, strain dia2, stronger effect = lower value 0.987 | locus YOR083W, strain WHI5, stronger effect = lower value 0.965 | locus YOR106W, strain vam3, stronger effect = lower value 0.871 | locus YOR136W, strain idh2, stronger effect = lower value 1 | locus YOR144C, strain elg1, stronger effect = lower value 1.01 | locus YOR184W, strain ser1, stronger effect = lower value 0.964 | locus YOR265W, strain rbl2, stronger effect = lower value 0.982 | locus YOR270C, strain vph1, stronger effect = lower value 0.954 | locus YOR290C, strain snf2, stronger effect = lower value 0.945 | locus YOR316C, strain cot1, stronger effect = lower value 1.02 | locus YPL078C, strain atp4, stronger effect = lower value 1.01 | locus YPL106C, strain sse1, stronger effect = lower value 0.968 | locus YPR119W, strain clb2, stronger effect = lower value 1.03 | locus YPR141C, strain kar3, stronger effect = lower value 0.992 | locus YPR163C, strain tif3, stronger effect = lower value 0.964 | locus YPR167C, strain met16, stronger effect = lower value 1 | strain wtn01, stronger effect = lower value 0.936
